In the library only some 3.8% were active in any assay of this set; here they are far more common.
rTrxR1 inhibitor: inhibitors of rat thioredoxin reductase 1 | recombinant rTrxR1, NADPH fluorescence consumption, selenite substrate | Potency, µM (doses to about 114 µM), for inactives: at the top dose activity change, negative = inhibition, usual class: inhibitors | actives 1% (n = 390,000) | AID 588453; also: nearly all actives have a fitted effect of over 65% in size
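Rat TrxR1 (90 nM in the dispensed reagent) was pre-reduced with 400 uM NADPH for 5 min at room temperature, then incubated with compound for 15 min. After 400 uM selenite was added, NADPH fluorescence (Ex 340/Em 450 nm) was followed for 8 min.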
Sfp PPTase inh: Sfp phosphopantetheinyl transferase inhibition | Potency, µM, without a hit: largest response in the series, negative = inhibition, actives largely listed as inhibitors | actives 3.5% (n = 310,000) | Biochemical Sfp PPTase activity, qHTS | Q9F4F7 | AID 1490;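 also: the enzyme is Sfp with the accession as filed and its product quenches rhodamine fluorescence; 0% = enzyme reaction without inhibitor and -100% = no enzyme wells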
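After 15 min at room temperature with compound, 15 nM Sfp received 5 uM rhodamine-CoA plus 12.5 uM BHQ-2-ybbR (50 mM Hepes pH 7.6, 10 mM MgCl2). Rate came from the fluorescence difference over 30 min, ex 525/em 598 nm.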
TrxR1 substrate: rat thioredoxin reductase 1 substrate activity; O89049; purified TrxR1 substrate turnover, NADPH consumption readout; Potency, µM (series often up to 114 µM), for inactives: top-dose activity change, negative = substrate turnover; actives 0.01% (n = 390,000); also: nearly all actives have a fitted effect of over 50% in size
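Rat TrxR1, dispensed at 90 nM, was prereduced with 400 uM NADPH (final) for 5 min at ~22 deg C, then incubated with compound 15 min before 400 uM selenite. A first-read NADPH fluorescence drop versus no-compound background flagged substrates.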
GLS inh: glutaminase GLS (human) inhibition. O94925. GLS enzymatic activity, qHTS titration. Potency, µM (titrated, usually from 45.5 µM), inactives show top-dose activity change, negative = inhibition, hits mostly inhibitors. actives 0.21% (n = 410,000). AID 624170
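Coupled fluorescence readout: glutamate oxidase/HRP/Amplex Red detect glutamate formed by hKGA from L-glutamine (1 mM solution added). Buffer 45 mM KH2PO4 pH 8.2, 0.02% Tween-20; reads at t0 and 30 min RT.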
KAT2A inh: inhibitors of human GCN5L2 histone acetyltransferase | GCN5L2 HAT assay, ThioGlo1 CoA-SH fluorescence | actives 0.21% (n = 390,000) | AID 504327 | Q92830 | Potency, µM (titrated, usually from 58.9 µM), without a hit: at the top dose activity change, negative = inhibition, most hits filed as inhibitors
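ThioGlo1-coupled HAT assay: 20nM GCN5L2, 70uM acetyl-CoA, 75uM H3(1-25) peptide, pH 7.5. Fluorescence read at 340/540nm at start and after 20 min at room temperature.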
VDR inhibitor: blocks the human vitamin D receptor; VDR-SRC2-3 peptide fluorescence polarization, 2 h; Potency, µM, inactives show max response, negative = inhibition, hits mostly inhibitors; actives 0.93% (n = 400,000); AID 504847
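Compounds are added to VDR with labelled SRC2-3 coactivator peptide and held 2 h at room temperature. Inhibition of the VDR–peptide interaction is then read as a change in fluorescence polarization.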
* marks the source's active call; other numbers are inactive results; i = inactive; u = inconclusive; x = no result given; [ ] = another dose, or the depositor's remark. Calls follow the shape of the dose curve; as a rule, active = well fitted curve in the direction sought with a large enough effect; inconclusive = small, poorly fitted or top-dose-only effect, or another doubt; inactive = no such curve, though single readings can be large; an effect the other way counts as inactive or inconclusive. Unless noted, % is scaled to controls: 0 for no effect and ±100 for the full control effect; potency is read from the fitted curve at half-maximal effect.

SMILES	rTrxR1 inhibitor	Sfp PPTase inh	TrxR1 substrate	GLS inh	KAT2A inh	VDR inhibitor
Cc1cccc(N=C2NN=C(c3c(C)[nH]c4ccccc34)CS2)c1	-21%	40µM*	-12%	12%	-2%	-10%
COc1cc(NC(=O)CN2CCN(Cc3ccc4c(c3)OCO4)CC2)cc(OC)c1	-6%	56µM*	-4%	0%	-1%	-13%
O=C(CN1CCN(c2ccccc2F)CC1)NC(=O)NC1CCCCC1	17%[57.1 µM]	x	9%[57.1 µM]	4%	1%	14%
CC(=O)C1=C(c2ccccc2)NC(=S)NC1c1ccc(O)c(O)c1 (configuration not stated)	-8%[57.1 µM]	-20%	4%[57.1 µM]	8.9µM*	-11%	-2%
Cc1ccc(-c2c(C(=O)Nc3ccccc3C)c(C)[nH]c(=S)c2C#N)o1	-54%	2.8µM*	-6%	-6%	u	5%
Cc1ccc(NC(=O)C2CCN(c3cnccn3)CC2)cc1C	21%	12%	9%	2%	-6%	-8%
CC(C)C1=Nc2cccc3cccc(c23)N1	-15%	35µM*	-7%	7%	0%	5%
Oc1c(Cl)cc(Cl)cc1/C=N/c1nccs1	u	50µM*	-4%	-12%	-4%	79µM*
CN(C)CCCOc1ccc2c(c1)Sc1ccccc1CC2=O	-6%	22µM*	-9%	14%	-5%	-2%
Cc1nc(N=Nc2ccc(S(=O)(=O)O)cc2S(=O)(=O)O)c(COP(=O)(O)O)c(C=O)c1O	19%[57.1 µM]	u	13%[57.1 µM]	x	u	u
CC(=O)c1ccc(NC(=O)CC2Nc3cccc4cccc(c34)NC2=O)cc1 (configuration not stated)	u	50µM*	-4%	u	-6%	-17%
NC(=O)n1c(O)c(C(=O)c2cccs2)c2cc(Cl)ccc21	x	-25%	x	13%	-27%	45µM*
O=c1c2cc(F)ccc2sn1-c1ccc(F)cc1	129%	x	-11%	10µM*	1.8µM*	18µM*
Cc1ccc2[nH]c(O)c(N=Nc3ccccc3C)c2c1	u	35µM*	8%	6%	-13%	u
COc1ccc(C2NC(=S)N(c3ccccc3)C(C)=C2C(=O)Nc2ccccc2)cc1 (configuration not stated)	2%	89µM*	-4%	19%	-20%	11%
COc1ccc(-c2ccc(=O)n(Cc3cccc([N+](=O)[O-])c3)n2)cc1	9%	-2%	-10%	13%	-20%	-11%
O=C(Cc1cc(=O)oc2cc(O)ccc12)NCC1CCC(C(=O)O)CC1 (configuration not stated)	u	13%	i	-11%	28µM*	16%
CC(C)(C)c1ccc(CSC2=Nc3ccccc3C3=NC(CC(=O)NCc4cccs4)C(=O)N23)cc1 (configuration not stated)	-1%[57.1 µM]	x	-7%[57.1 µM]	-5%	-6%	13%
COc1ccc(C2Nc3cccc4cccc(c34)N2)cc1	u	2%	6%	23%	-1%	-19%
Cc1c(-c2ccc(F)cc2)nc(N)c(C#N)c1-c1cccnc1	16%[57.1 µM]	23%	2%[57.1 µM]	12%	-4%	-10%
Nc1nonc1NN=C1CCCCC1	2%	79µM*	2%	10%	-4%	20%
CCCN1CC(=O)N2C(c3ccccc3)c3[nH]c4ccccc4c3C[C@H]2C1=O (some centres not stated)	17%	-4%	3%	11%	-16%	0%
COC(=O)c1ccc(NCCc2csc(-c3ccc(C)cc3)n2)c([N+](=O)[O-])c1	-5%	17%	1%	x	-1%	2%
Cc1cc(O)ccc1NC(=S)NC(=O)c1cncc(Br)c1	4%	56µM*	3%	4%	-3%	-21%
